# From PubChem
# Sampled rows, rich in hits. Any-hit rate of the full collection: about 11%.
# MCF10A rereplic – DNA re-replication induction in MCF 10a cells. MCF 10A DNA re-replication, Hoechst nuclear intensity, 48 h. Potency, µM (series often up to 46.1 µM), for inactives: at the highest dose activity, positive = re-replication, usual class: activators. hit rate 2.9% among 350,000; further: potency means the concentration at half of the fitted maximal effect; % of control where 0% means no effect; nearly all actives have a fitted effect of over 50% in size
# RORg inh – inhibitors of mouse ROR gamma transcriptional activity. P51450. Drosophila S2 Gal4-RORgamma UAS-luciferase reporter, 20 h. Potency, µM (doses to about 53.6 µM), for inactives: at the highest dose activity change, negative = inhibition, most hits filed as inhibitors. hit rate 5.4% among 310,000. AID 2551; further: potency means the concentration at half of the fitted maximal effect; on the % scale 0 is the no-effect control and ±100 the full control effect; nearly all actives have a fitted effect of over 60% in size
# Target sequence (P51450 whole entry, looked up, the tested form may be a part): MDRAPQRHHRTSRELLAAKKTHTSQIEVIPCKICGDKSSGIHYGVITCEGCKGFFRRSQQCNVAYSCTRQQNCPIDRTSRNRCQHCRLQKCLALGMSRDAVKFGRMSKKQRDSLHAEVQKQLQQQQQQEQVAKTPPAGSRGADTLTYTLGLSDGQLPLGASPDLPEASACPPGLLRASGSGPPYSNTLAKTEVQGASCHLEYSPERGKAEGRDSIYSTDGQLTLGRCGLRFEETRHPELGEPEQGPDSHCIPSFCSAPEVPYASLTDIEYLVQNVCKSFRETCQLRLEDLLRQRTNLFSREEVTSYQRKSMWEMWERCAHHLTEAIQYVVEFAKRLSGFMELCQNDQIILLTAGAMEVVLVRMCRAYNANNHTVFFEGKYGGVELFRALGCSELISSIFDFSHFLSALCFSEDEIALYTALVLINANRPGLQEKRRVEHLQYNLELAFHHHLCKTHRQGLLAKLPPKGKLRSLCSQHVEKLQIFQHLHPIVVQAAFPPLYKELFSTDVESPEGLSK
#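 Luminescence from a UAS-regulated Photinus luciferase reporter in stably transfected Drosophila Schneider cells is measured; decreased signal marks ROR gamma inhibition. Fusion expression is induced by 700 uM copper sulfate for 20 hr.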
# SW480 rereplic – DNA re-replication induction in SW480 cells; SW480 DNA re-replication, Hoechst DNA content imaging, 48 h; Potency, µM (doses to about 46.1 µM), inactives show at the top dose re-replication activation, actives largely listed as activators; hit rate 1.8% among 340,000; AID 624297; further: potency means the concentration at half of the fitted maximal effect; % of control where 0% means no effect; nearly all actives have a fitted effect of over 55% in size
#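 250 cells/well; 23 nL cpd via pin tool; 48 hr, 37 C, 5% CO2; Hoechst 40 min; imager read of total nuclear intensity, ex 405/em 500-530 nm.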
# IL-1B inflam inh – inflammasome signaling inhibition, IL-1 beta readout. THP-1 LPS/ATP IL-1B secretion, AlphaLISA, 16 h; active compounds read low. activity change, % at 57.5 µM. hit rate 4.7% among 360,000; in the data active means activity change below about -50%; inconclusive means mostly about -30% to -49%; further: on the % scale 0 is the no-effect control and ±100 the full control effect
#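 Secreted IL-1B measured by AlphaLISA bead assay after 16 h compound exposure of THP-1 cells; compounds (final up to 57.5 uM) added 1 h before LPS (250 ng/mL) and ATP (1.25 mM) stimulation; lower signal means less secretion.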
# VP16 counter – Gal4-VP16 reporter inhibition counter-screen | Drosophila S2 Gal4-VP16 UAS-luciferase, luminescence, 20 h | Potency, µM (top dose mostly 53.6 µM), for the others: at the top dose activity, negative = inhibition, most hits filed as inhibitors | hit rate 3.5% among 310,000;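 further: Gal4-VP16 expression switched on by copper sulfate through the metallothionein promoter; potency means the concentration at half of the fitted maximal effect; on the % scale 0 is the no-effect control and ±100 the full control effect; nearly all actives have a fitted effect of over 50% in size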
# * hit, by the source's call; u = inconclusive; x = not tested or not shown; [ ] = remark or other dose. Unless noted, the call rests on the fitted dose curve; in most records, active means well fitted curve in the direction sought with a large enough effect; inconclusive means small, poorly fitted or top-dose-only effect, or another doubt; inactive means no such curve, though single readings can be large; an effect the other way counts as inactive or inconclusive.
SMILES,MCF10A rereplic,RORg inh,SW480 rereplic,IL-1B inflam inh,VP16 counter
CC1(C)CC(Nc2ccc(Nc3ccccc3)cc2)CC(C)(C)N1,u,u,3%,-81*,u
O=C(NC(=S)Nc1ccccc1N1CCOCC1)c1ccccc1F,16%,13µM*,2%,-8,20µM*
Cc1cc(/C=N/NC(=O)c2ccncc2)c(C)n1-c1cccc(C(F)(F)F)c1,4%,u,-10%,-7,u
Cc1cc(NC(=O)CCC(=O)N(CCC(C)C)C(C(=O)NCC2CCCO2)c2ccccc2C)no1 (configuration not stated),-2%,16%,0%,-57*,4%
O=C(N/N=C/C=C/c1ccccc1[N+](=O)[O-])c1cc(-c2cccnc2)nc2ccccc12,12%,7.1µM*,u,-14,5.6µM*
CCc1ccc(-c2cc(C(=O)NCc3ccccn3)c3ccccc3n2)cc1,u,u,3%,u,u
N#CCCn1c(=O)c(CCc2ccccc2)nc2cnc(Oc3cccc(Cl)c3)nc21,x,0%,x,x,-1%
CCC(C)c1ccc(NC(=S)NC(C)C2CCCO2)cc1 (configuration not stated),0%,6.3µM*,-12%,16,18µM*
Cc1ccc(NC(=S)NCCC(c2ccccc2)c2ccccc2)c(C)c1,u,3.5µM*,3%,-4,-9%[0.365 µM]
CN(CC(=O)Nc1ccc(F)cc1)C(=O)CNC(=O)C1CCCCC1,-3%,x,-5%,0,x
O=C(N/N=C/c1ccccc1[N+](=O)[O-])c1ccc2c(c1)OCCO2,1%,3.5µM*,9%,-18,7.1µM*
CCOC(=O)c1c(NC(=O)CNCCOC)sc2c1CCCC2,u,1.3µM*,-15%,-1,1.6µM*
CCN(CC)C(=O)COc1ccc(Br)cc1Cl,3%,-22%,u,31,25%
C#CCOc1nc(Nc2cccc([N+](=O)[O-])c2)nc(OCC#C)n1,24%,25%,u,-66*,-6%
CCn1c(C)cc(C=C2C(=O)c3ccccc3C2=O)c1C,u,11µM*,u,0,-42%
O=C(Cn1c(=O)oc2ccccc21)Nc1ccc(Cl)cc1Cl,5%,1%,2%,5,-1%
CC(=O)c1ccc(Nc2nc(C)cc(C)n2)cc1,1%,41%,2%,-10,3%
CCN(C(=O)CSc1nnc(-c2ccccc2OC)n1N)c1c(N)n(Cc2ccccc2)c(=O)[nH]c1=O,5%,x,26%,1,x
CC(=O)NC(=S)Nc1ccccc1N1CCN(C(=O)c2ccccc2)CC1,5%,6.3µM*,-12%,26,5µM*
COc1cc(C=O)ccc1OCCCOc1ccc([N+](=O)[O-])cc1,2%,-1%,-4%,12,-12%
COc1cc2c(cc1OC)C(C(=O)c1ccc(OC)c(OC)c1O)=NCC2,x,0%,x,x,-9%
S=C(NCc1ccccc1)Nc1ccc(Oc2ccccc2)cc1,15%,13µM*,0%,-1,14µM*
CC(=O)C1CCC2C3CCC4CC(=O)CCC4(C)C3C(C)(O)CC12C (configuration not stated),12%,x,-5%,17,x
COC(=O)C[C@@H]1C[C@H]2c3cc(N(C)C)ccc3O[C@H]2[C@H](CO)O1,x,x,x,22,x
NCC12CC3CC(C1)CC(c1ccc(Cl)cc1)(C3)C2,u,u,6%,-89*,u
SMILES,MCF10A rereplic,RORg inh,SW480 rereplic,IL-1B inflam inh,VP16 counter
CCOc1cc(/C=C/c2nc3cc(C)c(C)cc3s2)ccc1OCC(=O)N1CCOCC1,13µM*,u,u,10,-7%
Cc1ccc(O)c(NC(=S)NC(=O)c2ccc(-c3ccc(Cl)cc3)o2)c1,6.5µM*,x,26%,-5,x
CC(C)(C)c1ccc(C(=O)Nc2ccccc2NC(=O)c2ccco2)cc1,u,-6%,0%[9.22 µM],-54*,-7%
CC(C)(C)OC(=O)N1CCC(NC(=O)c2nc[nH]c2C(=O)NCc2ccccc2)CC1,25%,x,5%,-2,x
O=C(N/N=C/c1ccncc1)c1cc(C2CC2)nc2ccccc12,-6%,3%,-8%,67,-9%
Cc1ccc(S(=O)(=O)N[C@H]2COC(=O)C/C=C\[C@H](C)[C@@H](NS(=O)(=O)c3ccc(C)cc3)COC(=O)C/C=C\[C@@H]2C)cc1,x,-3%[10 µM],x,x,-6%[10 µM]
CCNc1ncc2nc(-c3ccccc3)c(=O)n(C)c2n1,x,2%,x,x,22%
CC(=O)Nc1cccc2ncccc12,-1%,-19%,-6%,5,2%
CC(Nc1cc(N2CCN(S(=O)(=O)N(C)C)CC2)ccc1[N+](=O)[O-])c1ccccc1 (configuration not stated),-3%,3%,-3%,16,6%
Cc1ccc(NC(=O)NNC(=O)c2cc3ccccc3cc2O)c(C)c1,-12%,-20%,-8%,0,2%
S=C(Nc1ccccc1Cl)N1CCCC(c2ccccc2)=N1,13µM*,-20%,u,x,1%
Cc1cc(C)nc(SCc2ccc(C(=O)NNC(=O)Nc3cccc(Cl)c3)cc2)n1,u,u,u,-100*,u
CC1CCN(C(=O)/C=C/c2ccc(C(C)(C)C)cc2)CC1,18µM*,u,2%,-14,-1%
Cc1cc(NC(=O)CCC(=O)N(CCC(C)C)CC(=O)NCC2CCCO2)no1 (configuration not stated),-1%,-2%,-7%[9.22 µM],39,2%
O=C(COC(=O)c1nc(Cl)c(Cl)c(Cl)c1Cl)NCc1ccccc1,u,x,16µM*,-89*,x
O=C(Nn1c(C2CCCCC2)nc2ccccc2c1=O)c1ccc(Cl)c([N+](=O)[O-])c1,7.3µM*,u,4%,-224*,u
COc1cc(/C=C/C(=O)OCC(=O)NCc2ccc(F)cc2)ccc1O,15µM*,x,8.2µM*,67,x
COCCNc1nc(NCc2ccccc2OC)c2sccc2n1,x,x,x,-25,x
O=C(COC(=O)CCS(=O)(=O)c1ccc(Cl)cc1)NCCc1ccccc1,1%,5.6µM*,-13%,17,4%
CCN(CC)CCN(Cc1cc2cc(C)cc(C)c2[nH]c1=O)C(=S)NCc1ccco1,14%,3%,38%,0,u
COc1ccc(CCNC(=O)C2(C)CCC(=O)N2CCC(C)C)cc1OC (configuration not stated),-13%,-21%,-3%,5,-2%
